Source: PubChem BioAssay AID1159580 (chemical genetic matrix, 2015)
Values joined by “and” are separate entries in the source; they are usually repeats but may differ in a detail not shown here. Equal values may be shown once. Screen size: about 5,500 compounds; about 2,000 (36%) were called active. Roughly 18% stayed inconclusive and do not appear here. No stated cut-off is given here; in the data, active means normalized growth mostly below about 0.91 (no sharp cut-off); inconclusive means no clear call, values can overlap the other calls; inactive means mostly above about 0.92. The list shows a part of the results.

Experiment: chemical genetic growth profiling, strain panel (AID 1159580);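 further: tested at 20 µM; growth read once vehicle control cultures reached saturation at 30 °C; 1 = growth at the plate median or of vehicle wells; lower values mean less growth of the strain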
Details: S. cerevisiae deletion strains, growth OD

Measured: normalized growth

NCC1CCC(C(=O)O)CC1 (stereo not drawn)
inactive: locus YAL021C, strain ccr4, hits give low values 1 | locus YAL026C, strain drs2, hits give low values 0.998 | locus YAL030W, strain snc1, hits give low values 1 | locus YBL061C, strain skt5, hits give low values 0.979 | locus YBR009C, strain hhf1, hits give low values 0.992 | locus YBR021W, strain FUR4, hits give low values 0.988 | locus YBR023C, strain chs3, hits give low values 0.992 | locus YBR171W, strain sec66, hits give low values 0.986 | locus YBR229C, strain ROT2, hits give low values 1 | locus YBR231C, strain swc5, hits give low values 0.988 | locus YBR279W, strain paf1, hits give low values 1.01 | locus YCL011C, strain gbp2, hits give low values 1 | locus YCL016C, strain dcc1, hits give low values 0.993 | locus YCL029C, strain bik1, hits give low values 0.982 | locus YCL061C, strain MRC1, hits give low values 0.999 | locus YCL069W, strain vba3, hits give low values 0.991 | locus YCR088W, strain abp1, hits give low values 0.989 | locus YDL005C, strain med2, hits give low values 0.974 | locus YDL035C, strain GPR1, hits give low values 0.985 | locus YDL040C, strain nat1, hits give low values 0.972 | locus YDL074C, strain BRE1, hits give low values 1.04 | locus YDL101C, strain DUN1, hits give low values 0.996 | locus YDL134C, strain PPH21, hits give low values 0.985 | locus YDL185W, strain tfp1, hits give low values 0.965 | locus YDL192W, strain arf1, hits give low values 0.994 | locus YDR001C, strain nth1, hits give low values 0.987 | locus YDR069C, strain doa4, hits give low values 0.984 | locus YDR101C, strain arx1, hits give low values 1 | locus YDR137W, strain rgp1, hits give low values 1 | locus YDR150W, strain NUM1, hits give low values 0.986 | locus YDR159W, strain sac3, hits give low values 0.974 | locus YDR162C, strain NBP2, hits give low values 0.973 | locus YDR195W, strain ref2 0.956 | locus YDR297W, strain sur2, hits give low values 0.973 | locus YDR318W, strain mcm21, hits give low values 0.978 | locus YDR334W, strain swr1, hits give low values 1.01 | locus YDR335W, strain msn5, hits give low values 1 | locus YDR388W, hits give low values 0.999 | locus YDR392W, strain spt3, hits give low values 1 | locus YDR502C, strain sam2, hits give low values 0.996 | locus YEL003W, strain gim4, hits give low values 0.995 | locus YEL037C, strain rad23, hits give low values 0.991 | locus YEL061C, strain CIN8 (second series), hits give low values 1 | locus YEL061C, strain CIN8, hits give low values 1 | locus YER015W, strain faa2, hits give low values 0.987 | locus YER016W, strain bim1, hits give low values 0.971 | locus YER110C, hits give low values 0.988 | locus YER111C, strain swi4, hits give low values 0.978 | locus YER155C, strain BEM2 (second series), hits give low values 0.974 | locus YER155C, strain BEM2, hits give low values 0.995 | locus YER167W, strain BCK2, hits give low values 0.997 | locus YFR010W, strain ubp6, hits give low values 0.99 | locus YGL078C, strain dbp3, hits give low values 0.998 | locus YGL086W, strain mad1, hits give low values 1 | locus YGL173C, strain kem1, hits give low values 0.974 | locus YGL227W, strain vid30, hits give low values 0.998 | locus YGL240W, strain doc1, hits give low values 0.999 | locus YGL248W, strain PDE1, hits give low values 1.01 | locus YGL253W, strain hxk2, hits give low values 0.977 | locus YGR078C, strain PAC10, hits give low values 1.04 | locus YGR135W, strain pre9, hits give low values 0.96 | locus YGR252W, strain gcn5, hits give low values 1.02 | locus YHR013C, strain ard1, hits give low values 0.979 | locus YHR027C, strain rpn1, hits give low values 0.996 | locus YHR030C, strain SLT2, hits give low values 0.98 and 1.04 | locus YHR079C, strain IRE1 (second series), hits give low values 0.985 | locus YHR079C, strain IRE1, hits give low values 1.06 | locus YHR094C, strain hxt1, hits give low values 0.999 | locus YHR129C, strain ARP1, hits give low values 0.986 | locus YHR142W, strain chs7, hits give low values 0.994 | locus YHR200W, strain rpn10, hits give low values 0.973 | locus YIL066C, strain RNR3, hits give low values 1 | locus YIL073C, strain SPO22, hits give low values 0.909 | locus YIL125W, strain kgd1, hits give low values 0.995 | locus YIR030C, strain dcg1, hits give low values 0.987 | locus YJL092W, strain hpr5, hits give low values 0.986 | locus YJL095W, strain BCK1 (second series), hits give low values 0.986 | locus YJL095W, strain BCK1, hits give low values 1.04 and 1.01 | locus YJL115W, strain asf1, hits give low values 0.98 | locus YJL129C, strain trk1, hits give low values 0.997 | locus YJL134W, strain LCB3, hits give low values 0.997 | locus YJL154C, strain vps35, hits give low values 0.988 | locus YJL164C, strain tpk1, hits give low values 0.985 | locus YJL166W, strain qcr8, hits give low values 0.983 | locus YJL168C, strain set2, hits give low values 0.999 | locus YJL187C, strain SWE1 (second series), hits give low values 1.02 | locus YJR043C, strain POL32, hits give low values 1 | locus YJR066W, strain TOR1, hits give low values 0.98
